Each structure is given as a SMILES string. Hit rate of the full screen: of about 390,000 compounds, about 55 (0.01%) were called active. Calls follow the shape of the dose curve; as a rule, active = well fitted inhibition curve with a large enough effect; inconclusive = small, poorly fitted or top-dose-only effect; inactive = no such curve, though single readings can be large or run the other way. These entries were drawn from the full list.
% is scaled to controls: 0 for no effect and ±100 for the full control effect.

Sequence of Thioredoxin reductase 1, cytoplasmic (Rattus norvegicus) (O89049 whole entry, looked up): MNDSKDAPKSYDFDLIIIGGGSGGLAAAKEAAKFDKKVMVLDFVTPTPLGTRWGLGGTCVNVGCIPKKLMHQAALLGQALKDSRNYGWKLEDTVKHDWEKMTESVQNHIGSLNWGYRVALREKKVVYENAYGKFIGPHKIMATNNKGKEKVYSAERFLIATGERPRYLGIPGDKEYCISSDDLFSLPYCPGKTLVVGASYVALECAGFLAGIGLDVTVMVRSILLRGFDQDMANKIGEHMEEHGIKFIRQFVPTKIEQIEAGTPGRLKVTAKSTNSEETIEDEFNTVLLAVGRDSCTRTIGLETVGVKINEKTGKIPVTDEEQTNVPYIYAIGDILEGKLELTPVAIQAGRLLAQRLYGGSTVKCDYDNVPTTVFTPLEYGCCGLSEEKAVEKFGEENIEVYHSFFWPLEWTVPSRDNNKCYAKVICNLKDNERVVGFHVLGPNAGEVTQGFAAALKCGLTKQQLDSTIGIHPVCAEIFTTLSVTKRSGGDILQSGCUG

The assay deals with Thioredoxin reductase 1, cytoplasmic (Rattus norvegicus) (UniProt O89049). Put plainly: qHTS Assay for Substrates of Mammalian Selenoprotein Thioredoxin Reductase 1 (TrxR1): qHTS. Also: nearly all actives have a fitted effect of over 50% in size. The settings on record: purified TrxR1 substrate turnover, NADPH consumption readout; series mostly up to 114 µM; activity change, negative = substrate turnover: at the top concentration. The text has this:
The selenoprotein thioredoxin reductase (TrxR; EC 1.8.1.9) is a FAD containing homodimeric pyridine nucleotide-disulfide oxidoreductase with many cellular roles. Together with NADPH and its prime substrate thioredoxin (Trx), the enzyme forms the core of the Trx system. The mammalian Trx system exerts a wide spectrum of functions including redox regulation, antioxidant defense, regulation of transcription factors as well as support of cell growth and replication. Many of these functions involve the reduction of Trx, which may subsequently reduce a number of different substrates including ribonucleotide reductase, peroxiredoxins or NFkB. Mammalian TrxR itself also has a broad substrate specificity, reducing both protein and non-protein substrates, including low molecular weight compounds such as dehydroascorbate, lipoic acid, ubiquinone, and juglone. In addition, several drugs in clinical use for anticancer treatment are indeed known to target TrxR1.
This BioAssay is a validation of an NADPH fluorescence-based, dual-purpose qHTS rTrxR1 assay designed to find potential inhibitors and substrates of rTrxR1. For this particular BioAssay, actives are potential substrate. See related BioAssay for inhibition data deposition.
NIH Molecular Libraries Probe Production Network [MLPCN]
NIH Chemical Genomics Center [NCGC]
Assay Provider: Elias Arner, Karolinska Institute
Assay protocol: 2 uL of reagents (buffer in column 4 as negative control and 90 nM rTrxR1 in columns 1-3 and 5-48) were dispensed into Greiner black solid-bottom 1,536-well assay plates, followed by 1 uL of NADPH (400 uM final concentration) to each well. The plates were centrifuged at 1000 rpm for 15 seconds and subsequently incubated for 5 min at room temperature (~22 deg C) to allow for rTrxR1 reduction. Compounds (23 nL) were then transferred via Kalypsys pin tool equipped with 1536-pin array (10 nL slotted pins, V&P Scientific, San Diego, CA). In addition, a duplicate 2-fold serial dilution of the control compounds auranofin, a known gold-based TrxR1 inhibitor, and juglone (5-hydroxy-1,4-naphthoquinone), a natural TrxR1 substrate, were pin-transferred to columns 2 and 3, respectively. After incubation for 15 min at room temperature (~22 deg C), 1 uL of selenite (400 uM final concentration) were dispensed to each well. The plate was immediately transferred to a ViewLux high-throughput CCD imager (PerkinElmer), wherein kinetic measurements of NADPH fluorescence (Ex 340 nm, Em 450 nm) were acquired (8 minute kinetic read, see Table 1). Read 1 was utilized to assess the capacity of a compound to serve as an rTrxR1 substrate, i.e. a decrease in NADPH fluorescence compared to the no-compound background is an indication of a substrate behavior for that particular compound. For inhibitory activity of a compound, delta values, computed as the difference in fluorescence intensity between the first and last reads of an 8-minute time kinetic window, were used. All reagents were diluted in an assay buffer consisting of 50 mM Tris-HCl, pH 7.5, 2 mM EDTA, and 0.01% Tween-20.
Throughout the screen, reagent bottle and all liquid lines were made light-tight to minimize reagent degradation. All screening operations were performed on a fully integrated robotic system (Kalypsys, San Diego, CA) containing one RX-130 and two RX-90 anthropomorphic robotic arms (Staubli, Duncan, SC). Library plates were screened starting from the lowest and proceeding to the highest concentration, and a 'double-pinning' step of the highest concentration was required to access higher concentrations of compounds. Vehicle-only plates, with DMSO being pin-transferred to the columns 5-48, were inserted uniformly at the beginning and the end of each library in order to monitor and record any shifts in the background, which can be affected by reagent dispensers or loss in enzyme activity over time. […]
(In general: In qHTS, concentration-response curves come from the screen itself.)
On to `COc1ccc(CN(Cc2ccccc2)C(=O)c2ccc(O)cc2)cc1COc1ccc(NC(C)=O)cc1`, for which the “activity change, negative = substrate turnover” value (shortened to “activity change”) was -9.25% (inactive).

Consider `O=C(CSc1nc2c(c(=O)[nH]1)CN(Cc1ccc(F)cc1)CC2)Nc1ccccc1Cl`, for which the “activity change” value was 17.6% (inactive).

Consider `O=C(COc1ccccc1)OCc1cc(=O)n2nc(-c3cccs3)sc2n1`, for which the “activity change” value is 0.495% [at 57.1 µM] (inactive).

`Cc1cccc(NC(=O)COC(=O)c2ccccc2OCc2cccc(Br)c2)c1`: the “activity change” value is -1.38% (inactive).

Turning to `CN(C)C1=C2C=CC=CC2/C(=C2/C=Cc3ccccc32)C=C1` (stereo unspecified), the “activity change” value is -4.06% (inactive).

For `CSc1nc(-c2ccccc2Cl)nc2c1Cc1c(CO)cnc(C)c1O2`, the “activity change” value was -7.75% (inactive).

For the molecule `CN(C)c1ccc(/C=C/c2sc3ccccc3[n+]2C)cc1`, the “activity change” value is -3.98% (inactive).

In the case of `Cc1cccc(NC(=O)c2ccc3nc(C(C)C)oc3c2)c1C`, the “activity change” value is 4.38% [at 57.1 µM] (inactive).

As to `O=C(Nc1ccccc1C(F)(F)F)c1nc(S(=O)(=O)Cc2ccccc2F)ncc1Cl`, the “activity change” value is -1.77% (inactive).

Turning to `CN(C)c1ccc(/C=C/C=C/c2ccnc3ccccc23)cc1`, the “activity change” value is -10.2% (inactive).

Take `CCCCCCC1(C)NC(c2ccc3c(c2)OCO3)=CC(c2ccccc2O)N1` (stereo unspecified): the “activity change” value was -0.425% (inactive).

In the case of `SCc1nc2ccc(Cl)cc2[nH]1`, the “activity change” value was 6.82% (inactive).

For the molecule `Cc1ccc2nc(COc3cccc(NC(=O)Nc4ccc(C)c(Cl)c4)c3)cc(=O)n2c1`, the “activity change” value is 4.87% [at 57.1 µM] (inactive).

Consider `O=C1C[C@H]2C=CCc3cccc(c32)CN1Cc1ccccc1`, for which the “activity change” value is 1.88% (inactive).

On to `O=C1CCC[C@@H]2C[C@@]3(C[C@@H]4CCN1[C@H]24)Nc1ccccc1NC3=NCc1ccccc1`, for which the “activity change” value is 0.601% (inactive).

In the case of `CCCCOc1ccc(CN2C(=O)C(=O)c3cc(Br)cc(C)c32)cc1OC`, the “activity change” value is -13.6% (inactive).

Consider `CCN(CC)c1ccc(/C=C/c2c(C)cnc3ccc(C)cc23)cc1`, for which the “activity change” value is 0.74% (inactive).

Consider `CCOc1ccc(CCNC(=O)Cn2nc(CC)n3c(cc4sc(CC)cc43)c2=O)cc1OCC`, for which the “activity change” value was 5.63% (inactive).

As to `CCC(C)N(c1ccc(/C=C/c2ccnc3ccccc23)cc1)C(C)CC` (stereo unspecified), the “activity change” value is -24.3% (inactive).

With `O=C(COc1ccccc1C(=O)Nc1ccccc1)Nc1cccc(F)c1`, the “activity change” value was -2.82% (inactive).

For `CCCCOc1ccc(C(=O)NO)cc1`, the “activity change” value is 7.06% (inactive).

With `Cc1ccc(-c2nc(=N)sn2Cc2ccccc2)cc1`, the “activity change” value is -7.18% (inactive).

As to `C[N+]1(CC(=O)c2cccs2)CCOCC1`, the “activity change” value was -3.03% (inactive).

`COc1ccccc1OCCNCC(O)COc1cccc2[nH]c3ccccc3c12` (stereo unspecified): the “activity change” value is 1.64% [at 57.1 µM] (inactive).

Turning to `CN(C)c1ccc(/C=c2\[nH]c(=O)/c(=C/c3ccc(N(C)C)cc3)[nH]c2=O)cc1`, the “activity change” value was 0.801% (inactive).

In the case of `Cc1ccc(-n2nc(C)c(C(=O)O)c2-n2cccc2)cc1`, the “activity change” value is 6.47% (inactive).

For the molecule `OC(CBr)CN1CCCCC1` (stereo unspecified), the “activity change” value was 2.77% (inactive).

With `O=C(O)/C(=C/c1c(C(=O)O)[nH]c2cc(Cl)cc(Cl)c12)c1ccccc1`, the “activity change” value is 4.79% [at 57.1 µM] (inactive).

Regarding `Cc1ccc(-c2nnc(Nc3ccc(OCC(N)=O)cc3)c3ccccc23)cc1S(=O)(=O)NCC1CCCO1` (stereo unspecified), the “activity change” value was 5.43% (inactive).

On to `CCc1cccc(NC(=O)c2cnc(N3CCOCC3)c3ccccc23)c1`, for which the “activity change” value is -3.11% [at 57.1 µM] (inactive).

For `CCC(=O)N1CCc2cc(Br)cc(S(=O)(=O)NCc3ccc(Cl)cc3)c21`, the “activity change” value is -5.84% (inactive).

Consider `Cc1cc2oc(C(=O)N(Cc3ccc(Cl)cc3)Cc3ccco3)c(C)c2cc1Cl`, for which the “activity change” value is -6.31% (inactive).

For the molecule `O=C(C[n+]1ccncc1)c1ccc2c(c1)CCCC2`, the “activity change” value was -3.94% (inactive).

Turning to `CNCCCOc1cc2nc(N3CCCN(C)CC3)nc(NC3CCN(C)CC3)c2cc1OC`, the “activity change” value was 72.1% (inactive).

Take `C=CCNC(=O)c1ccc2nc(-c3ccco3)c(-c3ccco3)nc2c1`: the “activity change” value was 5.41% (inactive).

With `Clc1cccc[n+]1CCCC[n+]1ccccc1Cl`, the “activity change” value is -4.62% (inactive).

Take `Cc1ccc(NC(=O)c2ccc3[nH]c(C)cc(=O)c3c2)c(C)c1`: the “activity change” value was -6.49% (inactive).

On to `O=C(COC(=O)c1ccccc1OCCOc1ccccc1)Nc1cccc(Br)c1`, for which the “activity change” value is 4.75% (inactive).

On to `O=C1CC(c2ccc(F)cc2F)c2cc3c(cc2N1)OCO3` (stereo unspecified), for which the “activity change” value was -6.86% (inactive).

With `NS(=O)(=O)c1ccc(NC(=O)CSc2nnc3c(n2)[nH]c2ccccc23)cc1`, the “activity change” value was 3.13% (inactive).

As for `COc1cc2[nH]c(C)c(CCN3CCN(c4ccccc4)CC3)c2cc1OC`, the “activity change” value was -6.51% (inactive).

In the case of `COc1ccc(CCNC(=O)CCCn2c(=O)c3ccccc3n(Cc3ccc(C)cc3)c2=O)cc1OC`, the “activity change” value was 5.29% (inactive).

Turning to `Cc1ccc(-c2cc(N)n(Cc3cccc(Cl)c3)n2)cc1`, the “activity change” value was -9.95% (inactive).

`Oc1ccc(Cn2cc[nH]c2=S)cc1`: the “activity change” value was 2.64% [at 57.1 µM] (inactive).

For the molecule `OCC(O)C(O)C(O)C(O)C=Nc1ccc(/C=C/c2ccnc3ccccc23)cc1` (stereo unspecified), the activity change, negative = substrate turnover is 5.9% [at 0.0914 µM] (inactive).

As to `CC(C)CNc1ncnc2c1nnn2C`, the “activity change” value was -1.51% [at 57.1 µM] (inactive).

Turning to `CCN1CCN(c2ccc(/C=C/c3ccnc4ccccc34)cc2)CC1`, the “activity change” value is -2.31% (inactive).

With `CCC(C(=O)Nc1cccc(-c2nc3cccnc3s2)c1C)c1ccccc1` (stereo unspecified), the “activity change” value is 14% (inactive).

For `COC(=O)c1scc(-c2ccccc2)c1S(=O)(=O)Nc1ccccc1`, the “activity change” value was 6.31% [at 57.1 µM] (inactive).

For `C(=Nc1ccc(/C=C/c2ccnc3ccccc23)cc1)Nc1ccc(/C=C/c2ccnc3ccccc23)cc1`, the “activity change” value is -7.45% (inactive).

In the case of `COc1cc2nc(N3CCCN(C)CC3)nc(NC3CC3)c2cc1OC`, the “activity change” value is 23.4% (inactive).

(Values after PubChem BioAssay AID588456 (National Center for Advancing Translational Sciences (NCATS), 2011).)
